# Records with an inconclusive call do not appear. Calls of active or inactive are those of the source. The call rests on the fitted dose curve; in most records, active means well fitted inhibition curve with a large enough effect; inconclusive means small, poorly fitted or top-dose-only effect; inactive means flat fitted curve, though single readings scatter.
# Molecular target: Glutathione peroxidase 1 (Homo sapiens) (UniProt P07203)
# Test: Primary qHTS Assay for Inhibitors of Recombinant Selenoprotein Glutathione Peroxidase 1 (GPX1) (AID 1845191); further: nearly all actives have a fitted effect of over 65% in size
# Details: recombinant GPX1, GR-coupled NADPH fluorescence, 15 min; series mostly up to 48.8 µM; activity, negative = inhibition: at the top concentration
# Procedure, shortened: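 GR-coupled readout: NADPH consumption tracked by fluorescence, ex 340/em 450 nm, at t=0 and after 15 min at RT. Final mix 10 nM GPX1, 1 mM GSH, 0.5 mM CHP, 0.5 mM NADPH, 100 nM GR, 0.01% BSA, following 30 min enzyme–compound preincubation.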
# On the % scale 0 is the no-effect control and ±100 the full control effect; potency means the concentration at half of the fitted maximal effect.
# Glutathione peroxidase 1 (Homo sapiens), sequence (P07203 whole entry, looked up): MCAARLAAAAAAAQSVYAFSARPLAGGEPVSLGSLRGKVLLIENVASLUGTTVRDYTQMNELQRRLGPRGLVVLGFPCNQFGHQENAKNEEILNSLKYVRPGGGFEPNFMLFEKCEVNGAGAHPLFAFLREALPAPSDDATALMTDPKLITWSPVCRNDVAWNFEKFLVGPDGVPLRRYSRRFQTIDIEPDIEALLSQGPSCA
SMILES,outcome,"activity, negative = inhibition",Potency
CC(=O)[C@@]1(O)CC[C@H]2[C@@H]3C[C@H](C)C4=CC(=O)C=C[C@]4(C)[C@@]3(F)[C@@H](O)C[C@@]21C,inactive,–,–
CCOC(=O)OC(C)OC(=O)[C@@H]1N2C(=O)[C@@H](NC(=O)[C@H](N)c3ccccc3)[C@H]2SC1(C)C (stereo partly specified),–,-14.1% (inactive),–
CCCC(O)C(CC)CO (stereo unspecified),inactive,–,–
O=C(Cn1ccnc1[N+](=O)[O-])NCc1ccccc1,–,4.42% (inactive),–
CC(=O)OCC(COC(C)=O)OC(C)=O,inactive,–,–
Cc1cc(C)c(NC(=O)CN(CC(=O)O)CC(=O)O)c(C)c1Br,inactive,–,–
CC(=O)N[C@@H](Cc1ccc(O)cc1)C(=O)O,–,-3.74% (inactive),–
CCOc1ccc(C(=O)OCCN(CC)CC)cc1,inactive,–,–
C[C@]1(Cn2ccnn2)[C@H](C(=O)O)N2C(=O)C[C@H]2S1(=O)=O,–,0.83% (inactive),–
O=C(c1ccccc1)C(O)c1ccccc1 (stereo unspecified),–,2.49% (inactive),–
CC1(C)S[C@@H]2[C@H](NC(=O)C(C(=O)O)c3ccccc3)C(=O)N2[C@H]1C(=O)O (stereo partly specified),inactive,–,–
Cc1cccc(C)c1NC(=O)CC12CCCN1CCC2,inactive,–,–
CCOc1ccccc1O[C@H](c1ccccc1)[C@H]1CNCCO1,inactive,–,–
NS(=O)(=O)c1cc(C2(O)NC(=O)c3ccccc32)ccc1Cl (stereo unspecified),–,-12.4% (inactive),–
CC(C)(C)C(=O)OCOC(=O)[C@@H]1N2C(=O)[C@@H](NC(=O)[C@H](N)c3ccccc3)[C@H]2SC1(C)C,inactive,–,–
O=C1C(c2[nH]c3ccccc3c2O)=Nc2ccccc21,–,0.81% (inactive),–
CCOc1cc(NC(C)=O)ccc1C(=O)OC,–,2.56% (inactive),–
CCCCC1(COC(=O)CCC(=O)O)C(=O)N(c2ccccc2)N(c2ccccc2)C1=O,inactive,–,–

SMILES,outcome,"activity, negative = inhibition",Potency
NCC1CCC(C(=O)Oc2ccc(CCC(=O)O)cc2)CC1 (stereo unspecified),–,-10.2% (inactive),–
NC(N)=NCCN1CCCCCCC1,inactive [at 0.4 µM],–,–
OCc1ccc(Cl)cc1Cl,–,-13.6% (inactive),–
Cc1cc(O)cc(C)c1Cl,inactive,–,–
NS(=O)(=O)c1cc2c(cc1C(F)(F)F)NCNS2(=O)=O,–,-27.9% (inactive),–
CC(=O)N(CC(O)CO)c1c(I)c(C(=O)NCC(O)CO)c(I)c(C(=O)NCC(O)CO)c1I (stereo unspecified),–,-12.8% (inactive),–
COc1ccccc1OCC(O)CO (stereo unspecified),–,-13% (inactive),–
CC(=O)NCc1c(I)c(NC(C)=O)c(I)c(C(=O)O)c1I,–,2.11% (inactive),–
COCC(=O)Nc1c(I)c(C(=O)NCC(O)CO)c(I)c(C(=O)N(C)CC(O)CO)c1I (stereo unspecified),–,1.91% (inactive),–
CC(C)CCCC(C)CCCC(C)CCCCC(C)CCCC(C)CCCC(C)C (stereo unspecified),–,-20% (inactive),–
Cc1c(I)c(=O)n(-c2ccccc2)n1C,–,2.26% (inactive),–
CC(C(=O)O)c1ccc2c(c1)Cc1cccnc1O2 (stereo unspecified),–,-7.86% (inactive),–
O=C(O)CCCCC1CCSS1 (stereo unspecified),–,–,11.4 µM (active)
CC[C@H](C)[C@H](N)C(=O)O,–,4.53% (inactive),–
CC1(C)[C@@H](OC(=O)CCC(=O)O)CC[C@]2(C)[C@H]3C(=O)C=C4[C@@H]5C[C@@](C)(C(=O)O)CC[C@]5(C)CC[C@@]4(C)[C@]3(C)CC[C@@H]12,inactive,–,–
Cc1c(N(C)C)c(=O)n(-c2ccccc2)n1C,–,-4.21% (inactive),–
CC(C)=CCC/C(C)=C/CO,inactive,–,–
COc1ccc(C(=O)NCc2ccc(OCCN(C)C)cc2)cc1OC,–,1.34% (inactive),–
